# High-throughput results deposited in PubChem by NMMLSC.
# RGS8-Gao = regulators of human RGS8-Galphao interaction; P09471; multiplexed bead flow cytometry, RGS8-Galphao binding; actives lie on both sides; 220,000 tested, 0.34% active; response (percent of control binding), % at 10 µM; in the data active = response below about 60% or above about 140%; inactive = in between;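 note: Galphao activated as the GDP aluminium fluoride complex binding bead-coupled RGS8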
# Target sequence (P09471 whole entry, looked up): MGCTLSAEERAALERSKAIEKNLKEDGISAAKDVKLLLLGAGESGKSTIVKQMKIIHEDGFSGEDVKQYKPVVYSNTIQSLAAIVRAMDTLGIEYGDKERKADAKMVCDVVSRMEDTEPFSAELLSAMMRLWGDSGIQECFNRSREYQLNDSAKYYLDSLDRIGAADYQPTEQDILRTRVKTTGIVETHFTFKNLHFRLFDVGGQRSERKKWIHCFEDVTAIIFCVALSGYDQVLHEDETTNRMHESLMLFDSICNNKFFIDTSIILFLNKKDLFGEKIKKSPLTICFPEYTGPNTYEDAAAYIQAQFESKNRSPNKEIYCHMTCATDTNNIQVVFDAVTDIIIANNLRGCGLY
# RGS16-Gao = modulates binding between human RGS16 and Galphao | O15492+P09471 | 220,000 tested, 0.38% active | bead-based flow cytometry RGS16-Galphao binding, fluorescence; actives lie on both sides | binding response (% of control), % at 10 µM;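 note: Galphao activated by GDP with aluminum fluoride before binding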
# Avidin bead fluor = avidin bead compound fluorescence profile. Avidin beads, compound fluorescence 488/530 nm, flow cytometry; stronger effect = higher value. 220,000 tested, 0.38% active. fluorescence (KMESF) at 10 µM; in the data active = fluorescence above about 47
# RGS7-Gao = human RGS7-Galphao interaction regulation; Multiplexed bead flow cytometry, RGS7-Galphao binding; actives lie on both sides; binding response (% of control), % at 10 µM; P09471; AID 1439; 220,000 tested, 0.35% active; in the data active = binding response below about 49% or above about 150%; inconclusive = no clear call, values can overlap the other calls; inactive = in between;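 note: fluorescent Galphao held in activated GDP-AlF4 state binding bead-coupled RGS7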
# RGS4-Gao reg = modulates binding of RGS4 to human Galphao | P09471 | Multiplexed bead flow cytometry; actives lie on both sides | binding response (% of control), % at 10 µM | 220,000 tested, 0.33% active; in the data active = binding response below about 49% or above about 150%; inactive = in between;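 note: fluorescent Galphao activated with aluminum fluoride binding bead-coupled RGS4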
# GSH bead fluor = GSH bead compound fluorescence profile | GSH beads flow cytometry, compound fluorescence 488/530 nm; stronger effect = higher value | 190,000 tested, 0.25% active | fluorescence (KMESF) at 10 µM | AID 1776; in the data active = fluorescence above about 89;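 note: glutathione beads carrying GST-tagged Bcl family fusion proteins plus one bare bead set; values are compound well signal with DMSO vehicle wells as background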
# RGS4-Gao HTS = RGS4-Galphao interaction regulator (human). multiplexed bead flow cytometry, RGS–Galpha-o binding. RGS4–Galpha-o binding response, % at 10 µM. 1,600 tested, 99% active. shares compounds with RGS16-Gao. AID 1504;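 note: fluorescently labeled Galpha-o bound to GDP with aluminium fluoride binding biotinylated RGS beads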
# Biotin-avidin = biotin-avidin bead binding disruption counter-screen; shares compounds with RGS16-Gao; streptavidin beads, fluorescein-biotin binding, flow cytometry; inhibition, % at 10 µM; 1,700 tested, under 10 active;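 active = inhibition above 50%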;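 note: median green fluorescence of gated singlet beads compared with DMSO control wells; 0% = DMSO wells and 100% = complete loss of bead fluorescence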
# RGS8-Gao confirm = RGS8-Galphao interaction regulation, single point confirmation. shares compounds with RGS16-Gao. bead-based flow cytometry RGS8-Galphao binding, fluorescence; actives lie on both sides. binding response (% of control), % at 10 µM. 1,700 tested, 3% active; in the data active = binding response below about 72% or above about 130%; inactive = in between;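 note: Galphao activated as GDP AlF4 complex before binding bead RGS8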
# RGS7-Gao single = RGS7-Galphao interaction regulation, single point confirmation; response (percent of control binding), % at 10 µM; 1,700 tested, 7.8% active; AID 1837; bead-based flow cytometry RGS7-Galphao binding; actives lie on both sides; shares compounds with RGS16-Gao; in the data active = response below about 75% or above about 130%; inactive = in between;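 note: fluorescent Galphao activated with GDP and aluminum fluoride binding bead-coupled RGS7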
# RGS16-Gao conf = confirmation of regulators of human RGS16-Galphao interaction; shares compounds with RGS16-Gao; bead-based flow cytometry, RGS16-Galphao binding; actives lie on both sides; response (% of control binding), % at 10 µM; 1,700 tested, 4% active; AID 1838; in the data active = response below about 74% or above about 130%; inactive = in between;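 note: Galphao activated as the GDP aluminium fluoride complex binding bead-coupled RGS16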
# RGS4-Gao single = confirmation of regulators of human RGS4-Galphao interaction; shares compounds with RGS16-Gao; RGS4-Galphao binding, multiplexed bead flow cytometry; actives lie on both sides; binding response (% of control), % at 10 µM; 1,700 tested, 4% active; AID 1840; in the data active = binding response below about 74% or above about 130%; inactive = in between
# RGS19-Gao single = confirmation of regulators of human RGS19-Galphao interaction; shares compounds with RGS16-Gao; bead-based flow cytometry RGS19-Galphao binding; actives lie on both sides; response (percent of control binding), % at 10 µM; 1,700 tested, 5% active; in the data active = response below about 50% or above about 160%; inactive = in between;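 note: 100% = no compound control and 0% = blank background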
# Target sequence (P09471 whole entry, looked up): as above
# Target sequence (P49795 whole entry, looked up): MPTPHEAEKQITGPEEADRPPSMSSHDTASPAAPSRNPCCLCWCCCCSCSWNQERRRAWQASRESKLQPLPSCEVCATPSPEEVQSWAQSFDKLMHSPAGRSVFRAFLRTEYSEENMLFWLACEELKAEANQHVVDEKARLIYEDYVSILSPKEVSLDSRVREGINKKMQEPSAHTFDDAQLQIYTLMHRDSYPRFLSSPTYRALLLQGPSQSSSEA
# An asterisk follows results filed as active; i = inactive; ? = inconclusive; . = not tested or not shown; [ ] = another dose, or the depositor's remark. This is a sample that favours compounds with a hit; in the whole collection about 1.2% have one here. Unless noted, the rule behind the calls is not given here.
SMILES,RGS8-Gao,RGS16-Gao,Avidin bead fluor,RGS7-Gao,RGS4-Gao reg,GSH bead fluor,RGS4-Gao HTS,Biotin-avidin,RGS8-Gao confirm,RGS7-Gao single,RGS16-Gao conf,RGS4-Gao single,RGS19-Gao single
CCN1C(=O)NC2C1N(S(C)(=O)=O)CCN2S(C)(=O)=O (stereo not drawn),100,104,29,98,99,27,.,.,.,.,.,.,.
C=CCNc1oc(/C=C/c2ccccc2)nc1C#N,99,96,6,97,96,27,.,.,.,.,.,.,.
CCC(=O)N1CCN(c2ccc(NC(=O)c3ccc4c(c3)OCCO4)cc2)CC1,100,101,3,94,97,11,.,.,.,.,.,.,.
Cn1c(COc2ccccc2)nnc1SCC(=O)Nc1ccc2c(c1)OCO2,77,-21*,8,85,83,9,83*,0,97,97,97,98,89
CN(C)c1oc(-c2ccccc2Cl)nc1P(=O)(c1ccccc1)c1ccccc1,105,113,11,105,109,43,.,.,.,.,.,.,.
O=C(O)/C=C/c1ccccc1Oc1ccccc1,138,184,88*,154*[activator],162*[activator],30,.,0,98,96,98,96,97
CCC(=O)N1CCN(CCN=CC2=C(O)CC(C)(C)CC2=O)CC1,146*[activator],165,10,106,105,26,105*,1,97,99,99,97,97
Cc1[nH]cnc1CSCc1ccc(Cl)cc1,147*[activator],192*[activator],3,134,134,10,134*,-2,114,117,111,113,98
Clc1ccc(-n2nnc(-c3cccnc3)n2)cc1Cl,53*,46,2,43*,47*,17,.,2,104,96,103,97,97
CCOC(=O)c1sc(Nc2nc3cc4c(cc3s2)OCO4)cc1C,171*[activator],938*[activator],417*,666*[activator],583*[activator],102*,.,2,92,69*,80,80,48*
C#CCNC(=O)C1=C[C@@H](C2CC2)[C@H](CCCO)[C@@H](OCC)O1,8.9*,0.9*,-1,-5.5*,4.8*,19,.,-2,103,104,100,103,94
Cc1ccc(-n2c(C)cc(/C=C3\NC(=O)NC3=O)c2C)c(C)c1,99,102,10,99,97,25,.,.,.,.,.,.,.
CCCCN1CCc2[nH]c(=S)[nH]c(=O)c2C1,102,103,13,101,102,13,.,.,.,.,.,.,.
O=C(NC(=S)Nc1ccc(N2CCOCC2)cc1)c1ccc2c(c1)OCCO2,99,98,2,98,97,7,.,.,.,.,.,.,.
CCN(CC)CCNc1ccc2nnc(CCNS(=O)(=O)c3ccc(C)cc3)n2n1,15*,11*,3,16*,20*,9,.,0,100,67*,91,77,106
CC(C)N1CCN(Cc2cccn2-c2nccs2)CC1CCO (stereo not drawn),102,106,56*,192*[activator],115,11,115*,2,102,101,106,100,114
O=C(N[C@H](C(=O)O)c1ccccc1)C1CCC(Cn2cnc3ccccc3c2=O)CC1 (stereo partly drawn),101,102,4,?,102,.,.,.,.,.,.,.,.
O=C(CCSc1ccccc1)NC(=O)COC(=O)c1ccc(OC(F)F)cc1,96,92,19,96,95,14,.,.,.,.,.,.,.
CCC12CN3CCN(CC(C3)/C1=N\NC(=O)c1ccc(F)cc1)C2,55*,38,6,43*,42*,13,.,-1,99,99,98,98,97
CC(=O)N1CCN(c2ccc(NCc3cccs3)cc2)CC1,46*,30,3,40*,50*,18,.,1,105,104,101,99,108
Cc1c(-c2n[nH]c(=S)n2-c2ccc(Br)cc2)nnn1-c1ccc(Cl)cc1,102,103,.,.,110,14,.,-2,86,98,86,90,67
COc1cccc(Oc2nc(-c3ccncc3)nc3ccccc23)c1,101,109,9,?,102,.,.,.,.,.,.,.,.
COc1ccccc1NS(=O)(=O)c1cc(NC(=O)c2ccc3c(c2)OCCO3)ccc1C,79,25,7,91,98,4,.,.,.,.,.,.,.
O=C(NCCc1ccccc1)c1ccc(-n2cnnn2)cc1,102,80,7,90,88,32,.,.,.,.,.,.,.
N#CC1=C2SCCN2C(=O)C(C#N)C12CCCCC2 (stereo not drawn),13*,-10*,.,-0.9*,-15*,10,.,1,101,102,104,101,103
SMILES,RGS8-Gao,RGS16-Gao,Avidin bead fluor,RGS7-Gao,RGS4-Gao reg,GSH bead fluor,RGS4-Gao HTS,Biotin-avidin,RGS8-Gao confirm,RGS7-Gao single,RGS16-Gao conf,RGS4-Gao single,RGS19-Gao single
CO/N=C/C(=N\Nc1ccc(OC)cc1)C(=O)c1ccc(F)cc1,45*,37,5,35*,40*,15,.,2,101,94,102,98,81
CO/N=C/C(=N\Nc1ccc(C)cc1)C(=O)c1ccc(OC)cc1,105,107,10,105,101,14,.,.,.,.,.,.,.
O=C(O)CC(CC(=O)O)(C(=O)O)c1ccccc1,101,105,7,?,99,.,.,.,.,.,.,.,.
Cc1c(C(=O)NCc2ccc3c(c2)OCO3)oc2ccccc12,70,22*,4,89,92,59,92*,-1,107,105,111,104,118
N=C1C(c2ccccc2)=C(O)CN1c1cccc(O)c1,97,98,4,97,94,11,.,.,.,.,.,.,.
CCCCCCC(=O)Nc1nnc(CC)s1,117,160,6,110,104,19,.,.,.,.,.,.,.
